Screening data as filed in PubChem.
TMEM16A inh: TMEM16A chloride channel inhibitors, primary screen, cell-based, HTS; Anoctamin-1 (Mus musculus), Q8BHY3; HEK293 TMEM16A/YFP iodide influx fluorescence, ionomycin; normalized B-score (activity score, 25-100; higher = stronger inhibition) at 10 µM; 310,000 tested, 1.2% active; AID 588511, 2011;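 active = ratio plate-corrected score three or more library SD toward inhibition, starting fluorescence score within five deviations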;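 note: score derived from kinetic fluorescence span divided by baseline fluorescence per well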
TLR4-MyD88 BLA: inhibitors of TLR4-MyD88 association in cells, primary screen, cell-based, HeLa CL3-4, BLA complementation, FRET ratio; HeLa CL3-4 TLR4/MyD88 BLA complementation; inhibition, % at 8.4 µM; 200,000 tested, 0.18% active; AID 861, 2007; Toll-like receptor 4 (Homo sapiens) + Myeloid differentiation primary response protein …; in the data active = inhibition above about 25%;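 note: 0% = vehicle and 100% = reference inhibitor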
Target sequence (O00206 whole entry, looked up): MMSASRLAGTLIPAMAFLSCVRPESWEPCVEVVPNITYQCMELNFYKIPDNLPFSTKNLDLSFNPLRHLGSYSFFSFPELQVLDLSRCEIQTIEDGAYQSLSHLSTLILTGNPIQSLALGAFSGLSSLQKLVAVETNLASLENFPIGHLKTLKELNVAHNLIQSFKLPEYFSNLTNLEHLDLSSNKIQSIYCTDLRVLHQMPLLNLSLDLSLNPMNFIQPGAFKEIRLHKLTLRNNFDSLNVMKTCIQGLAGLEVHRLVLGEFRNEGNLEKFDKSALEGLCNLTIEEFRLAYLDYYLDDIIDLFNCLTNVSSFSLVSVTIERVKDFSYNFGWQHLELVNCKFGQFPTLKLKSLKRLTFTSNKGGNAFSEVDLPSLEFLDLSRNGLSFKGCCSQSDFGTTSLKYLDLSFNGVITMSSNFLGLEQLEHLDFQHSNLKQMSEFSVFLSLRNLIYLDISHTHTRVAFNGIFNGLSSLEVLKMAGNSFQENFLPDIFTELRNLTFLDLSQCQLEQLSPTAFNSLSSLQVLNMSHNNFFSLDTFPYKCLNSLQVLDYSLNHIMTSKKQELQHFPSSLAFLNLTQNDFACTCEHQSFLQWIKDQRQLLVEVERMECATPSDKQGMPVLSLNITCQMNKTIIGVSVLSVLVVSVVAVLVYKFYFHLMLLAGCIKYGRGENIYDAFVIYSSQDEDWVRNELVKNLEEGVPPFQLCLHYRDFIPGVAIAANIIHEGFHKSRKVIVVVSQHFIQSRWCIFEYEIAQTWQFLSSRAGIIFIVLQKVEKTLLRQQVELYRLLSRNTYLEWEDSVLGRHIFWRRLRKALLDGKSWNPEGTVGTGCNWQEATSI
Target sequence (Q99836 whole entry, looked up): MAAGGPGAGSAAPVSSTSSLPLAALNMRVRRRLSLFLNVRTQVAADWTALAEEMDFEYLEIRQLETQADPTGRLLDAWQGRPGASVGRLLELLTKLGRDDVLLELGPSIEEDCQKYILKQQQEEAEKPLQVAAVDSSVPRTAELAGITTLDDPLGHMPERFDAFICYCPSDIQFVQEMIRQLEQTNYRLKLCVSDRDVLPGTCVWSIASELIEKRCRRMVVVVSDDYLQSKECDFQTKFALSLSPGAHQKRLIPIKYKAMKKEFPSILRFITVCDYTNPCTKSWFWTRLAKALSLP
NOD2 RIPK2 PPI: NOD2-RIPK2 binding disruptors in cells, primary screen, fluorescence, CHO cells, BLA complementation; CCF4 ratio; inhibition, % at 4.98 µM; 360,000 tested, 0.38% active; in the data active = inhibition above about 21%;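 note: 0% = vehicle only and 100% = reference blocker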
TLR9-MyD88 inh: inhibitors of TLR9-MyD88 association in cells, primary screen, cell-based, CHO, BLA complementation, fluorescence. Toll-like receptor 9 (Homo sapiens) + Myeloid differentiation primary response protein …. CCF4 FRET ratio. inhibition, % at 4.98 µM. 340,000 tested, 0.21% active;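 active = inhibition above the mean over all tested compounds plus 3 SD, cut at about 21% in these data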;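 note: 0% = DMSO only wells and 100% = clavulanate BLA inhibitor control wells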
HTR2A ag: mouse Htr2a agonists via beta-arrestin recruitment, primary screen, cell-based, luminescence; CHO-K1 mHTR2A beta-arrestin complementation; percent of 30 µM serotonin response; activation, % at 7.6 µM; 360,000 tested, 0.66% active;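 active = activation above a run cutoff, the mean activation of all tested compounds plus 3 SD, cut at about 14% in these data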;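 note: 0% = plate median of compound wells and 100% = 30 µM serotonin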
ANO1 activ: TMEM16A chloride channel activators or potentiators, primary screen, cell-based, HTS. Anoctamin-1 (Mus musculus), Q8BHY3. HEK293 TMEM16A/YFP-H148Q/I152L, iodide quench fluorescence; stronger effect = lower value. B-score at 10 µM. 340,000 tested, 0.3% active. AID 623877, 2012;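 active = fluorescence-ratio B-score plate-corrected deviation score at least 3 library SD below zero, with starting fluorescence score within 5 deviations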;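 note: channel opened by trigger with iodide after compound preincubation; score built on the fluorescence ratio of max minus min over baseline; more negative score means more quench and so TMEM16A activation or potentiation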
TMEM16A reconf: TMEM16A chloride channel inhibitors, confirmation, cell-based, re-confirmation; 2,300 tested, 39% active; shares compounds with TMEM16A inh; inhibition, % at 10 µM; AID 652189, 2013; HEK293 TMEM16A/YFP-H148Q, iodide quench fluorescence; ionomycin added to raise cell calcium;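 active = mean duplicate percent inhibition, scaled so buffer wells are 0 and the reference blocker 100, over three buffer SD above buffer mean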
TMEM16A Ca cntr: calcium mobilization in TMEM16A/YFP HEK293 cells, confirmation, counter-screen for TMEM16A inhibitor project | shares compounds with TMEM16A inh | Fluo4 calcium mobilization | calcium response (% of ionomycin), % at 10 µM | 2,300 tested, 2% active | AID 652231, 2013;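 active = duplicate-averaged calcium signal over 20% of the ionomycin maximum, relative to buffer baseline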;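 note: each well's signal is peak minus trough fluorescence divided by its pre-addition baseline; 0% = buffer wells and 100% = ionomycin wells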
YFP-HEK293 quench: iodide YFP quench changes in parental YFP-HEK293, counter-screen for TMEM16A inhibitor project, cell-based; shares compounds with TMEM16A inh; ionomycin; YFP ratio F(max-min)/F0 at 10 µM; 2,300 tested, under 10 active; AID 652233, 2013;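 active = yellow fluorescent protein signal ratio exceeding the buffer control mean by over 5 SD of those controls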;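 note: ratio is mean of duplicate wells from kinetic YFP trace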
ClC-1 inh: ClC-1 chloride channel inhibition, selectivity assay for TMEM16A inhibitor project, cell-based, voltage-dependent ClC-1. CHO ClC-1-YFP, iodide influx fluorescence quench; iodide control reads 0, buffer control 100. shares compounds with TMEM16A inh. 2,300 tested, under 10 active. ratio percent, % at 10 µM. AID 652236, 2013;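 active = duplicate-mean ratio percent above the mean of iodide-only control wells, which defines zero, plus 5 of their SD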;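 note: higher percent means stronger block of ClC-1 iodide influx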
* hit, by the source's call; i = inactive; . = no result given. A selection: hits, their analogues and other compounds. The true share with any hit is near 2.4%.

SMILES	TMEM16A inh	TLR4-MyD88 BLA	NOD2 RIPK2 PPI	TLR9-MyD88 inh	HTR2A ag	ANO1 activ	TMEM16A reconf	TMEM16A Ca cntr	YFP-HEK293 quench	ClC-1 inh
Cc1nc(-c2ccc(S(=O)(=O)Nc3ccc(Br)cc3Cl)s2)cs1	100*	.	0	0	-2	i	34%*	i	-1.1	-20
Cc1ccc(NC(=O)CNc2ccc(Cl)c(Cl)c2)cc1S(=O)(=O)N(C)C	100*	-3	-1	-3	2	i	28%*	i	-0.95	-4
CCCOc1ccccc1Cn1c(=O)oc2ccc(C)cc21	100*	-6	-9	0	-3	i	i	i	-1.1	-10
N#Cc1ccc(OCC(=O)NCCc2ccc(S(N)(=O)=O)cc2)cc1	i	-4	-9	-3	3	i	.	.	.	.
COc1ccc(CCNC(=S)N2CCC(Cc3ccccc3)CC2)cc1OC	100*	13	-4	7	3	i	i	i	-1	-14
Cc1nc(-c2ccc(S(=O)(=O)N3CCN(c4cccc(C)c4C)CC3)cc2)co1	i	.	6	4	4	i	.	.	.	.
CC(C)CC(=O)n1sc(NC(=O)c2ccccc2)nc1=O	i	-6	-4	5	5	i	.	.	.	.
Cn1cc(C(=O)NCC2COc3ccccc3O2)c(=O)c2cc(S(=O)(=O)N3CCCCC3)ccc21 (configuration not stated)	i	7	-11	2	3	i	.	.	.	.
Cc1cccc(C)c1NC(=O)C(CCc1ccccc1)n1c(=O)c(-c2ccccc2)nc2ccccc21 (configuration not stated)	.	.	11	.	-9	.	.	.	.	.
O=C(Nc1ccc(F)cc1F)N1CCCN(c2ccc(C(F)(F)F)cn2)CC1	25*	.	-4	-7	-4	i	18%*	i	-1.1	1
O=C(c1cc2c(ccc3ccccc32)oc1=O)N1CCCC1	100*	-6	5	-7	5	i	i	i	-1.1	-8
O=[N+]([O-])c1ccc(Cn2cc(-c3cccc(C(F)(F)F)c3)nn2)cc1	i	.	-8	12	6	i	.	.	.	.
Cc1ccc(OCCn2c(=S)[nH]c3ccccc32)c(C(C)C)c1	25*	.	-2	2	4	i	i	i	-1.4	-6
CCCC(NCC(=O)Nc1cc(S(=O)(=O)N2CCOCC2)ccc1OC)c1ccccc1 (configuration not stated)	.	.	3	3	-2	i	.	.	.	.
CCOc1ccccc1OCCCCCc1c(C)n[nH]c1C	i	5	5	-10	2	i	.	.	.	.
O=C(CSc1ccccn1)N1CCN(c2cccc(Cl)c2)CC1	25*	-5	2	-12	13	i	i	i	-0.89	-14
CCOc1cc(C2C(C#N)=C(N)OC3=C2C(=O)CC(C)(C)C3)cc([N+](=O)[O-])c1O (configuration not stated)	i	3	-6	-5	0	i	.	.	.	.
CN(C)S(=O)(=O)c1cccc(NC(=O)CNc2cccc(S(=O)(=O)N3CCCCC3)c2)c1	.	.	7	0	5	.	.	.	.	.
CC(C)(C)C1CCc2c(sc(NC(=O)C3CC=CCC3C(=O)O)c2C#N)C1 (configuration not stated)	100*	3	-4	-4	5	i	21%*	i	-1.1	-20
COc1ccccc1NS(=O)(=O)c1cc(NC(=O)c2ccc(Cl)nc2)ccc1Cl	25*	2	2	6	5	i	26%*	i	-1.1	-16
O=C(c1ccccc1)C1OC1C(=O)c1ccccc1 (configuration not stated)	.	.	-5	-1	12	i	.	.	.	.
CN(CC(=O)Nc1cccc(F)c1)C(=O)CN1C(=O)NC2(CCCCC2)C1=O	i	.	-27	-7	-3	i	.	.	.	.
Cc1ccc(NCc2nnc(SCC#N)o2)c(C)c1	i	11	-14	-9	5	i	.	.	.	.
CCCc1ccc(OCC(O)CN2CCN(c3ccccc3)CC2)cc1 (configuration not stated)	i	-8	-1	-3	9	i	.	.	.	.
CC(C)c1ccc(C(C)NC(=S)NC2CCCCC2)cc1 (configuration not stated)	25*	.	-3	-3	-5	i	26%*	i	-1	-2
SMILES	TMEM16A inh	TLR4-MyD88 BLA	NOD2 RIPK2 PPI	TLR9-MyD88 inh	HTR2A ag	ANO1 activ	TMEM16A reconf	TMEM16A Ca cntr	YFP-HEK293 quench	ClC-1 inh
COc1ccc(C2SCC(=O)N2C)cc1 (configuration not stated)	i	2	-1	2	3	i	.	.	.	.
COc1ccc(C)cc1NC(=O)CSc1nnc(-c2ccc(Br)cc2)o1	100*	-4	4	2	-1	i	i	i	-0.92	-24
C=CC[C@H](CC(=O)NCCO)C(=O)NC[C@@H](OC(=O)[C@H](CC=C)CC(=O)OC(C)(C)C)c1ccccc1	.	.	-2	-7	2	i	.	.	.	.
CCOC(=O)N1CCN(c2nc3ccccc3nc2C(C#N)S(=O)(=O)c2ccc(C)cc2)CC1 (configuration not stated)	100*	-10	1	6	0	i	76%*	i	-1	-19
Cc1onc(-c2ccccc2)c1C(=O)N1CCN(Cc2ccccc2)CC1	i	.	-10	-12	0	i	.	.	.	.
COc1ccc(Cc2nc(C(=O)Nc3ccc(F)cc3)cs2)cc1	100*	-5	-6	-9	-2	i	26%*	i	-0.71	-8
O=C1c2ccccc2C(=O)N1CCCCSc1nc2ccccc2o1	25*	4	-1	0	5	i	20%*	i	-1.2	1
Cc1csc(NC(=O)C2CCCCC2)n1	i	.	-8	2	1	i	.	.	.	.
